From ChEMBL document CHEMBL1961873, “Compounds: GSK PKIS; Assays: Nanosyn kinase panel” (2012)

Legend:
[1] = target: Protein kinase C gamma type (Homo sapiens) (UniProt P05129); conditions: at 1 µM;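 note: each value is an averaged percent inhibition of the enzyme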
[2] = target: T1, Protein kinase C iota type (Homo sapiens) (UniProt P41743); conditions: at 0.1 µM
T1 sequence (whole entry): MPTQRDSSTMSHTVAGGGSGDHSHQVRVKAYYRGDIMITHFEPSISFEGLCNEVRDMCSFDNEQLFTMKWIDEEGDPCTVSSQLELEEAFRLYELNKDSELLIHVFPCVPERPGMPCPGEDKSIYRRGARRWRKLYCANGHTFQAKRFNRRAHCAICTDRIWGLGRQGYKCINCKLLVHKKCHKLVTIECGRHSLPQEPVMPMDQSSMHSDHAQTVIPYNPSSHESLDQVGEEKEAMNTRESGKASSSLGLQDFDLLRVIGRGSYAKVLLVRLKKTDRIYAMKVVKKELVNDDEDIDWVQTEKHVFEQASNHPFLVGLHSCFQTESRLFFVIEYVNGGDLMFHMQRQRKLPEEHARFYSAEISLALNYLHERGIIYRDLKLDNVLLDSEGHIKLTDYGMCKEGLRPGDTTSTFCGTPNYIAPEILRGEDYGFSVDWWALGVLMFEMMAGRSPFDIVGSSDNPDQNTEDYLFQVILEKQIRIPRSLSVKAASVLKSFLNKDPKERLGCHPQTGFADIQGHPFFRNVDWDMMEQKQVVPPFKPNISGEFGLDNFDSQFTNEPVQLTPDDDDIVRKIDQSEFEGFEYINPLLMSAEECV

[3] = target: T1, Protein kinase C iota type (Homo sapiens); conditions: at 1 µM
[4] = target: Protein kinase C theta type (Homo sapiens) (UniProt Q04759); conditions: at 0.1 µM
[5] = target: Protein kinase C theta type (Homo sapiens) (UniProt Q04759); conditions: at 1 µM
[6] = target: Protein kinase C beta type (Homo sapiens) (UniProt P05771); conditions: at 0.1 µM
[7] = target: Protein kinase C beta type (Homo sapiens) (UniProt P05771); conditions: at 1 µM
[8] = target: T2, Serine/threonine-protein kinase D1 (Homo sapiens) (UniProt Q15139); conditions: at 0.1 µM
T2 sequence (whole entry): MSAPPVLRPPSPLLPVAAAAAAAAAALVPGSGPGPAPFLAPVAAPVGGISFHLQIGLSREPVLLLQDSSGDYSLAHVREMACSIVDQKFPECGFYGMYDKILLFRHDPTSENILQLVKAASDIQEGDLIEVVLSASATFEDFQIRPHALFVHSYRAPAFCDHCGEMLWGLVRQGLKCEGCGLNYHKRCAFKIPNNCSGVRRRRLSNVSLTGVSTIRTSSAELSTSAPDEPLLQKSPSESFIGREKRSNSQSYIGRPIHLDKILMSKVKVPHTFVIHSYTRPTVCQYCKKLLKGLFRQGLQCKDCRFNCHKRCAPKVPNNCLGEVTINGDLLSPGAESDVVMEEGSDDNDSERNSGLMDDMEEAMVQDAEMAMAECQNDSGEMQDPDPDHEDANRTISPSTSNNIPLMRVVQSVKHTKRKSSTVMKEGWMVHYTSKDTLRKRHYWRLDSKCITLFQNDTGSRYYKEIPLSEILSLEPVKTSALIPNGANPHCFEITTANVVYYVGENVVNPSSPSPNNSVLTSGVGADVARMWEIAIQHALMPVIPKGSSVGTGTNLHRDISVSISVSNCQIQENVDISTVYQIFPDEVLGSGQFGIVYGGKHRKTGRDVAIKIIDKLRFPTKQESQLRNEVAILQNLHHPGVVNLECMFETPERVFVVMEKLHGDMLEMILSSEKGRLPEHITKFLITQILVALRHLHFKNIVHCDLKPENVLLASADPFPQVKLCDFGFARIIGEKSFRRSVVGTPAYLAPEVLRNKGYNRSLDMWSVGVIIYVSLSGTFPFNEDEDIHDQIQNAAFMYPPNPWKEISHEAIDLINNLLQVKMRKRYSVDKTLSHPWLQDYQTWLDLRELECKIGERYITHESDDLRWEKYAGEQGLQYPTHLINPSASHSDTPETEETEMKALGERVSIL

[9] = target: T2, Serine/threonine-protein kinase D1 (Homo sapiens); conditions: at 1 µM
[10] = target: T3, Serine/threonine-protein kinase D2 (Homo sapiens) (UniProt Q9BZL6); conditions: at 0.1 µM
T3 sequence (whole entry): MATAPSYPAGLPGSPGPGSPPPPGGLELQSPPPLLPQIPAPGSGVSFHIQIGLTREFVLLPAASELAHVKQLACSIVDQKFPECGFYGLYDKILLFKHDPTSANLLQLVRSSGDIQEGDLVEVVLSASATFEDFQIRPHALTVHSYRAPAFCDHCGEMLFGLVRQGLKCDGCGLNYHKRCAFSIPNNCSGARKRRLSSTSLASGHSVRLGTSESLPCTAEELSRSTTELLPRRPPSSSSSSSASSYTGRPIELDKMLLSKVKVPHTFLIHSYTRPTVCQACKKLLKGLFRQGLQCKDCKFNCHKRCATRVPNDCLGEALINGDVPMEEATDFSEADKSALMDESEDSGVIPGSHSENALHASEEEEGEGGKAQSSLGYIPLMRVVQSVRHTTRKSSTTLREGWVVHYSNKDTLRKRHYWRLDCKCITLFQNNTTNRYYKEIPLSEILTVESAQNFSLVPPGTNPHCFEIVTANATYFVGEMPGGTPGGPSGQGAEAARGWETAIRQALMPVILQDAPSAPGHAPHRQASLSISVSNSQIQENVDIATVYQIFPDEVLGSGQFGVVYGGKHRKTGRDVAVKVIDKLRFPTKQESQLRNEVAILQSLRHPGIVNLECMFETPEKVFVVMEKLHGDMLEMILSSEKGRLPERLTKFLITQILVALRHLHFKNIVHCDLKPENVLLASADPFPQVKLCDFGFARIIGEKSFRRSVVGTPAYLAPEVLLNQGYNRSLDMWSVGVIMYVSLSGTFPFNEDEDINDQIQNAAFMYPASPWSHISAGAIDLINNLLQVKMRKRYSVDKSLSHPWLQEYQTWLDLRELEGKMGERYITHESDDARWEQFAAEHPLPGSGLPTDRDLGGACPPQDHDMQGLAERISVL

[11] = target: T3, Serine/threonine-protein kinase D2 (Homo sapiens); conditions: at 1 µM
[12] = target: T4, Serine/threonine-protein kinase D3 (Homo sapiens) (UniProt O94806); conditions: at 0.1 µM
T4 sequence (whole entry): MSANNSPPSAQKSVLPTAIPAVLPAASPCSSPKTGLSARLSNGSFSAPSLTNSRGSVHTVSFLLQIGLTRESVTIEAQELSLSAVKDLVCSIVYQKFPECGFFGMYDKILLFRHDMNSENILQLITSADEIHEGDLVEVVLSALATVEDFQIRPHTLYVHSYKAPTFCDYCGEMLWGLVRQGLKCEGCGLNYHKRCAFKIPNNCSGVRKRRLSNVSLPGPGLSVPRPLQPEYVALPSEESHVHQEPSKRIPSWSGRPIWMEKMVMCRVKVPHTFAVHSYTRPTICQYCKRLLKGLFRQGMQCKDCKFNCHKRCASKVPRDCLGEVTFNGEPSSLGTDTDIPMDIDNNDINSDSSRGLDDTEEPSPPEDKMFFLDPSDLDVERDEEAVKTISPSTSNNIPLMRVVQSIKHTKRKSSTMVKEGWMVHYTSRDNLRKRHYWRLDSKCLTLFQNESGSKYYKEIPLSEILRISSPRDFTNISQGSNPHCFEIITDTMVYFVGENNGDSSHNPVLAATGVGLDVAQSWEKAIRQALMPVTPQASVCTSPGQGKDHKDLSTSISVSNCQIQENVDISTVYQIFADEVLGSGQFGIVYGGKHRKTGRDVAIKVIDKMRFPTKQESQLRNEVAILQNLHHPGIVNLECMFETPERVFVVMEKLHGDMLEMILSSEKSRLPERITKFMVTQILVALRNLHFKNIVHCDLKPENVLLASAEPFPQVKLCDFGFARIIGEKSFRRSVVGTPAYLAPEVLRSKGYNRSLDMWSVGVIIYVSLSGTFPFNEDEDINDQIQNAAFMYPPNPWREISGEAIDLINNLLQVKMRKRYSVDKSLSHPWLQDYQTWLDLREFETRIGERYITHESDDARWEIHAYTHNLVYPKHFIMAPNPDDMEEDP

[13] = target: T4, Serine/threonine-protein kinase D3 (Homo sapiens); conditions: at 1 µM
[14] = target: T5, cGMP-dependent protein kinase 1 (Homo sapiens) (UniProt Q13976); conditions: at 0.1 µM
T5 sequence (whole entry): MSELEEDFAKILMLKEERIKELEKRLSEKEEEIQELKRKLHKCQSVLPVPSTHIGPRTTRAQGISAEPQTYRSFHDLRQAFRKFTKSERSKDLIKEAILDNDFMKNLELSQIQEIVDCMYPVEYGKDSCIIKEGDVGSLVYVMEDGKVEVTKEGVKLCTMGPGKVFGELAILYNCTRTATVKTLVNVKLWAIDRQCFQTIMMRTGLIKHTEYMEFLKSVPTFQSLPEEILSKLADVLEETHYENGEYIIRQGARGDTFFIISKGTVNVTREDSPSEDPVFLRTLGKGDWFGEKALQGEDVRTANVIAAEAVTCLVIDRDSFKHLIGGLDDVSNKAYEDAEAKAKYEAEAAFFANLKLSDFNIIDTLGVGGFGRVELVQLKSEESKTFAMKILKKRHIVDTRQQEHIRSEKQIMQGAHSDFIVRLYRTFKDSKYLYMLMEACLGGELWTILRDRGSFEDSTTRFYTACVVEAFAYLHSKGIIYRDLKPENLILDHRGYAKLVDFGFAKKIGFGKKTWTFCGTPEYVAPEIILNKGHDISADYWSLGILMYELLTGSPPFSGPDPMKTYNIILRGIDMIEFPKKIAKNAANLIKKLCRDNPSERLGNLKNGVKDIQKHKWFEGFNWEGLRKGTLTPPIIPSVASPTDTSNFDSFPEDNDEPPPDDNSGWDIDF

[15] = target: T5, cGMP-dependent protein kinase 1 (Homo sapiens); conditions: at 1 µM
[16] = target: T6, cGMP-dependent protein kinase 2 (Homo sapiens) (UniProt Q13237); conditions: at 0.1 µM
T6 sequence (whole entry): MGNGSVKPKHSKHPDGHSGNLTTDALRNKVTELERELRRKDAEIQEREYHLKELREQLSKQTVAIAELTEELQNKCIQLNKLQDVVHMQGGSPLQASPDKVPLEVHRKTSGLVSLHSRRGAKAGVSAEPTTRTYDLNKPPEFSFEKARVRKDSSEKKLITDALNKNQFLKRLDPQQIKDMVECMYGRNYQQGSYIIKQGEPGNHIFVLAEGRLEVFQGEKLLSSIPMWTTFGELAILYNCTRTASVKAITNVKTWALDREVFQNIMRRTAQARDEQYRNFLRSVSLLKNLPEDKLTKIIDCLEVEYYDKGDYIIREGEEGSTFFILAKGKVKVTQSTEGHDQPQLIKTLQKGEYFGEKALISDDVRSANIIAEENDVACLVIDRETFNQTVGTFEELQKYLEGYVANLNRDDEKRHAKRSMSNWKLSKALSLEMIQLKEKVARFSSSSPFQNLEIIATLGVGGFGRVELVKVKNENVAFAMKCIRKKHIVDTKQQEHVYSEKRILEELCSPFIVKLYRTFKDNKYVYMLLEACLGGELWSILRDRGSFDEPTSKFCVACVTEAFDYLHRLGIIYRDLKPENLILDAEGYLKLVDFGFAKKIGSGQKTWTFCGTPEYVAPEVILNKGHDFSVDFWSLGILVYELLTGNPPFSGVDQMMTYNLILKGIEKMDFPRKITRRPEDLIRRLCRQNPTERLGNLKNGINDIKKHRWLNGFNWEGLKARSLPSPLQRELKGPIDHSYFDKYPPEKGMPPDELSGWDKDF

[17] = target: T6, cGMP-dependent protein kinase 2 (Homo sapiens); conditions: at 1 µM
[18] = target: T7, cAMP-dependent protein kinase catalytic subunit PRKX (Homo sapiens) (UniProt P51817); conditions: at 0.1 µM
T7 sequence (whole entry): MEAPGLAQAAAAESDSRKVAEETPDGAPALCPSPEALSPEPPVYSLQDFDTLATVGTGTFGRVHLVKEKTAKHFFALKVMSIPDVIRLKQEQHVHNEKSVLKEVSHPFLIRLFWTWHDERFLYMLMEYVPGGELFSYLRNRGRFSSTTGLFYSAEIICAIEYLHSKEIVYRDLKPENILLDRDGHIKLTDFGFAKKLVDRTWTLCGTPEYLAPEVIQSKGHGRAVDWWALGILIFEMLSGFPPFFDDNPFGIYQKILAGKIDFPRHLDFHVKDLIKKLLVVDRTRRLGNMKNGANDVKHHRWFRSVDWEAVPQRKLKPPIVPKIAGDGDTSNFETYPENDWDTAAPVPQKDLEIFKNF

[19] = target: T7, cAMP-dependent protein kinase catalytic subunit PRKX (Homo sapiens); conditions: at 1 µM
[20] = target: Rho-associated protein kinase 1 (Homo sapiens) (UniProt Q13464); conditions: at 0.1 µM;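 note: values are mean percent inhibition of ROCK1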
Sequence of Rho-associated protein kinase 1 (Homo sapiens) (Q13464 2-1354 limits assumed): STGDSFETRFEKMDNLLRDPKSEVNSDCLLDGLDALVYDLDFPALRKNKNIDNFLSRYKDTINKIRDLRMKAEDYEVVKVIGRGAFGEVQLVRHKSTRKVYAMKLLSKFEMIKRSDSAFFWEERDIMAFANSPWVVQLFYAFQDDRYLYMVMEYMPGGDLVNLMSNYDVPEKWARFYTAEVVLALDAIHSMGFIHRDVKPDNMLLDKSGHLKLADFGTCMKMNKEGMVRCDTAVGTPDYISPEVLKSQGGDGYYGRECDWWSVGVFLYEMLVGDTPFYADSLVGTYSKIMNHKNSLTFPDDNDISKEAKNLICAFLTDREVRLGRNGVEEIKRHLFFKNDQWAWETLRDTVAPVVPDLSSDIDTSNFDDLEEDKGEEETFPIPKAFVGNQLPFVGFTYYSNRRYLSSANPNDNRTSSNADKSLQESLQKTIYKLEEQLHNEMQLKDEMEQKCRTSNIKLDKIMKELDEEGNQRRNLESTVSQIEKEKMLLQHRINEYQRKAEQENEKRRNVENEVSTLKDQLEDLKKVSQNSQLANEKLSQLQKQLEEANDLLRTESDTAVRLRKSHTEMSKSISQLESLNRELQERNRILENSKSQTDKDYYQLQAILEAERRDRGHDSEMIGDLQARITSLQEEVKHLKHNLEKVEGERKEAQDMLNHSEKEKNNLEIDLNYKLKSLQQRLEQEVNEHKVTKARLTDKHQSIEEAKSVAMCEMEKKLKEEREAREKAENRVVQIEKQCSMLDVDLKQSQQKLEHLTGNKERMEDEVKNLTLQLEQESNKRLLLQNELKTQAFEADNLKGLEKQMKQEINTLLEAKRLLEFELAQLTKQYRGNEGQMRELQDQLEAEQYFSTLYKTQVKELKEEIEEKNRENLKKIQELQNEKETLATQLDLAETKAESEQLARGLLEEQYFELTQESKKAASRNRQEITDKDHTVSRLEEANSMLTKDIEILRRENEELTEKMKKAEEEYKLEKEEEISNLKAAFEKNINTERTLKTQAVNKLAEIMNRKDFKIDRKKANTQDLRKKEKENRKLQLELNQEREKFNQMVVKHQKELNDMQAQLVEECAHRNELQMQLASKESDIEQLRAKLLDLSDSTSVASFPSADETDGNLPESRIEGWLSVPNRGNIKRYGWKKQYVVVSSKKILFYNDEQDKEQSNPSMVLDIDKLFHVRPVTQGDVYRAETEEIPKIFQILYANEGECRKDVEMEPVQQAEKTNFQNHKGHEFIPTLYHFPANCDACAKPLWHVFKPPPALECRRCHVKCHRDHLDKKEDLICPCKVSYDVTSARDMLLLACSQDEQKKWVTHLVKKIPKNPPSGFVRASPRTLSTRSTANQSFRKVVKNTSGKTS

Sequence of Protein kinase C theta type (Homo sapiens) (Q04759 whole entry, looked up): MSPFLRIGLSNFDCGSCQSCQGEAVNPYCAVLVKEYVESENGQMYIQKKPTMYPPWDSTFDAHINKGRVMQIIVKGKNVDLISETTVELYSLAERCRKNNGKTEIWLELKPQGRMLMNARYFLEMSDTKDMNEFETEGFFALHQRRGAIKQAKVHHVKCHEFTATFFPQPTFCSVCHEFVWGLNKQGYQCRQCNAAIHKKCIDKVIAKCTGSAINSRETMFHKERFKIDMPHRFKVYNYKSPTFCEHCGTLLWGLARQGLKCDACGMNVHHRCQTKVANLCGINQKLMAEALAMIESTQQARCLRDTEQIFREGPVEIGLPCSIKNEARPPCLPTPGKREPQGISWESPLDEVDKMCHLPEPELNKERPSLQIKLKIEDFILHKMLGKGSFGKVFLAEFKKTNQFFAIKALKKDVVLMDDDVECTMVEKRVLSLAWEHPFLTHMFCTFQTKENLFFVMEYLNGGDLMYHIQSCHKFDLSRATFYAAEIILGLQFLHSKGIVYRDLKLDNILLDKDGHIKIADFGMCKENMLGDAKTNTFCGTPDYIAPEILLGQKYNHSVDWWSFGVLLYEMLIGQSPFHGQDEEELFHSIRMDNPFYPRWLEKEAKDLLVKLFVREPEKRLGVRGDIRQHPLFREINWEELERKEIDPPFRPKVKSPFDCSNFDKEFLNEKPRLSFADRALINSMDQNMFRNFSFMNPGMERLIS
Sequence of Protein kinase C beta type (Homo sapiens) (P05771 2-671 limits assumed): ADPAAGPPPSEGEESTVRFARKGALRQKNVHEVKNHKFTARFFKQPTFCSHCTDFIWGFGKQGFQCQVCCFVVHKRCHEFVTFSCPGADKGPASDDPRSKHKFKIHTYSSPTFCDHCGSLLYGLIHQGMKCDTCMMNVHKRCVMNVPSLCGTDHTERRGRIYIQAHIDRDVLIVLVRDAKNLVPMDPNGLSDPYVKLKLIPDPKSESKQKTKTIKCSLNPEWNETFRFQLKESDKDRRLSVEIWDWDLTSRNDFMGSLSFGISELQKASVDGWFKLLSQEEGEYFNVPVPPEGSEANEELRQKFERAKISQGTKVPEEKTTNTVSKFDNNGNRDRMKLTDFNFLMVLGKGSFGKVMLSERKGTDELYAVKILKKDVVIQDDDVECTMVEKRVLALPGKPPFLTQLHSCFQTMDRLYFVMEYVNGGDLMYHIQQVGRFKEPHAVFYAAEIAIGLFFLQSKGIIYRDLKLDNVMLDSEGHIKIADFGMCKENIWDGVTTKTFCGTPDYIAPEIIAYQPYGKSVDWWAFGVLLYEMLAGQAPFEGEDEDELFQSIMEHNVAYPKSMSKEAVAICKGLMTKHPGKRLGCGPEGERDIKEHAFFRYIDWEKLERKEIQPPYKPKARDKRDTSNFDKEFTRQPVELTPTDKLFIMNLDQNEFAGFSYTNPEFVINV

Row | Structure (SMILES) | inhibition [1] | inhibition [2] | inhibition [3] | inhibition [4] | inhibition [5] | inhibition [6] | inhibition [7] | inhibition [8] | inhibition [9] | inhibition [10] | inhibition [11] | inhibition [12] | inhibition [13] | inhibition [14] | inhibition [15] | inhibition [16] | inhibition [17] | inhibition [18] | inhibition [19] | inhibition [20]
1 | CNC(=O)c1cncc(/C=C/c2ccccc2C)c1 | 4.82% | 0.25% | 1.08% | 2.42% | 5.04% | 0.51% | 3.14% | 3.24% | 5.01% | 3.71% | 3.79% | 3.31% | 4.34% | 4.05% | 5.68% | 2.97% | 5.05% | 3.99% | 6.15% | 1.2%
2 | CN1CCC(n2cnc(-c3ccc(F)cc3)c2-c2ccnc(NCCO)n2)CC1 | 5.6% | 1.02% | 1.08% | 3.59% | 5.13% | 1.17% | 7.68% | 5.8% | 14.6% | 4.75% | 14.8% | 6.16% | 11% | 1.3% | 4.89% | 2.55% | 5.54% | 3.06% | 5.03% | 0.7%
